# Test results as given in the supplement of paper PMC10127200.
# Where a name gives a salt, the structure may show the parent alone.
# Assays:
# Assay in all cases: Euclidean distance of Cell Painting phenotypic profile (signed KS, 77 features) to DMSO centroid (dimensionless distance); 5 or 10 uM (library dependent); higher = stronger phenotypic change vs DMSO (phenoactivity)
# Conditions in all cases: 48 h
# 786-O = system: 786-O
# In short: (§1)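 Stained cells were imaged confocally at 20X with 9 fields per well, after 48 h of exposure to library compounds at 10 or 5 uM (set by library; 0.1% DMSO final). The cells were five cancer lines and a healthy fibroblast line. From the images, Harmony extracted 77 features, each expressed as a signed Kolmogorov-Smirnov statistic relative to same-plate vehicle wells. Phenoactivity is measured as Euclidean distance to the median vehicle profile, using plate-position-corrected, correlation-weighted profiles averaged across replicates at the top dose.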
# A549 = system: A549
# In short: as §1
# DU145 = system: DU145
# In short: as §1
# FB = system: FB
# In short: as §1
# HEPG2 = system: HEPG2
# In short: as §1
# OVCAR4 = system: OVCAR4
# In short: as §1
SMILES,Euclidean distance (786-O),Euclidean distance (A549),Euclidean distance (DU145),Euclidean distance (FB),Euclidean distance (HEPG2),Euclidean distance (OVCAR4)
CC(C)(C)NC[C@H](O)c1ccc(O)c(CO)c1 [levalbuterol tartrate],0.685,0.326,0.582,0.969,0.566,0.907
CCN(CC)C(=O)/C(C#N)=C/c1cc(O)c(O)c([N+](=O)[O-])c1 [Entacapone],0.439,0.512,0.513,1.1,0.422,0.77
COc1cc2c(cc1OC)-c1cc3ccc(OC)c(OC)c3c[n+]1CC2 [Palmatine],0.525,0.996,0.565,0.73,1.18,0.631
c1ccc2c(Oc3nc(Nc4ccc(N5CCOCC5)cc4)c4ncn(C5CCCCC5)c4n3)cccc2c1 [Purmorphamine],1.93,1.81,0.922,0.758,1.17,1.94
C=CC(=O)N1CC[C@H](n2nc(C#Cc3cc(OC)cc(OC)c3)c3c(N)ncnc32)C1,2.21,1.47,2.08,4.1,3.97,1.58
NC(=O)c1ccc(-c2nc(-c3ccccn3)c(-c3ccc4c(c3)OCO4)[nH]2)cc1,1.59,2.49,1.48,1.91,2.52,2.61
COc1ccc(-c2ccc3ncc4c(c3c2)n(-c2ccc(N3CCNCC3)c(C(F)(F)F)c2)c(=O)n4C)cn1,6.24,5.51,7.61,6.11,5.69,5.98
CC(C)c1cc(-c2n[nH]c(=O)n2-c2ccc3c(ccn3C)c2)c(O)cc1O [Ganetespib (STA-9090)],3.55,2.86,4.37,2.43,3.34,2.93
COC(=O)c1cc(OC)c2c(c1-c1c(C(=O)OC)cc(OC)c3c1OCO3)OCO2 [Bifendate],1.36,1.51,0.627,1.22,0.392,1.35
N#C/C(=C1/SC[C@@H](c2ccc(Cl)cc2Cl)S1)n1ccnc1 [Luliconazole],1.47,1.03,0.686,1.08,0.589,1.1
Nc1ccc(S(=O)(=O)c2ccc(N)cc2)cc1 [Dapson],1.45,2.62,2.45,1.64,0.497,1.8
Cc1ccc(NC(=O)c2ccc(CN3CCN(C)CC3)cc2)cc1Nc1nc(-c2cccnc2)cs1 [Masitinib (AB1010)],2.6,2.76,2.65,3.16,2.4,2.08
Cl.NCCCC[C@H](N)C(=O)O [L-Lysine hydrochloride],0.954,1.04,0.836,0.872,1.27,0.646
CCOC(=O)O[C@]1(C(=O)OCCl)CC[C@H]2[C@@H]3CCC4=CC(=O)C=C[C@]4(C)[C@H]3[C@@H](O)C[C@@]21C [Loteprednol etabonate],1.18,2.23,1.71,1.66,0.658,1.81
NCCCC[C@H](NC(=O)[C@@H](NC(=O)[C@H](Cc1c[nH]c2ccccc12)NC(=O)[C@H](CCCCN)NC(=O)[C@H](CCCCN)NC(=O)[C@H](Cc1c[nH]c2ccccc12)NC(=O)[C@H](Cc1c[nH]c2ccccc12)NC(=O)[C@H](CCCCN)NC(=O)[C@@H](N)CCCCN)C(c1ccccc1)c1ccccc1)C(N)=O,4.67,1.24,1.35,1.8,1.2,2.23
C=CCc1cccc(/C=N/NC(=O)CN2CCN(Cc3ccccc3)CC2)c1O,2.25,2.14,1.28,1.79,2.31,2.68
COc1cc(Nc2ncc(F)c(Nc3ccc4c(n3)NC(=O)C(C)(C)O4)n2)cc(OC)c1OC [R406 (free base)],2.36,3.53,3.18,2.76,1.99,2.41
CC[C@H]1OC(=O)[C@H](C)[C@@H](O[C@H]2C[C@@](C)(OC)[C@@H](O)[C@H](C)O2)[C@H](C)[C@@H](O[C@@H]2O[C@H](C)C[C@H](N(C)C)[C@H]2O)[C@](C)(OC)C[C@@H](C)C(=O)[C@H](C)[C@@H](O)[C@]1(C)O [Clarithromycin],0.952,0.722,0.938,0.905,0.629,0.909
CN1CCN(C2CCN(C(=O)Nc3cc(Oc4ccc(NC(=O)C5(C(=O)Nc6ccc(F)cc6)CC5)c(F)c4)ccn3)CC2)CC1 [Golvatinib (E7050)],1.08,1.47,1.32,3.36,3.28,1.45
CCC(=O)c1c(O)cc(O)cc1O [Flopropione],1.34,0.879,1.2,1.39,0.447,1.04
Cc1c(-c2ccc(O)cc2)n(Cc2ccc(OCCN3CCCCCC3)cc2)c2ccc(O)cc12 [Bazedoxifene Acetate],4.76,4.78,3.21,4.56,4.37,3.76
COc1ccc2[nH]c([S+]([O-])Cc3ncc(C)c(OC)c3C)nc2c1 (configuration not stated) [Omeprazole],3.37,2.83,3.32,3.97,4.04,2.98
CN1CC[C@H](c2c(O)cc(O)c3c(=O)cc(-c4ccccc4Cl)oc23)[C@H](O)C1 [Flavopiridol HCl],3.1,3.15,3.43,3.29,2.41,3.45
Nc1ccc(C(=O)O)c(O)c1 [4-Aminosalicylic acid],0.634,0.798,2.33,0.835,0.517,0.799

SMILES,Euclidean distance (786-O),Euclidean distance (A549),Euclidean distance (DU145),Euclidean distance (FB),Euclidean distance (HEPG2),Euclidean distance (OVCAR4)
CC1=C[C@H]2C(=O)O[C@H]3C[C@@H](C/C=C(\C)C[C@@H](C)/C=C/C=C4\CO[C@H](/C1=N\O)[C@@]42O)O[C@@]1(CC[C@H](C)[C@@H](C)O1)C3.CC[C@H]1O[C@]2(CC[C@@H]1C)C[C@@H]1C[C@@H](C/C=C(\C)C[C@@H](C)/C=C/C=C3\CO[C@@H]4/C(=N\O)C(C)=C[C@@H](C(=O)O1)[C@]34O)O2 [Milbemycin Oxime],0.91,0.957,0.954,1.3,0.456,1.11
COc1ccc(C(=O)Nc2sc3c(c2C(N)=O)CCCC3)cc1OC,1.04,2.61,1.02,0.845,0.747,2.82
COc1ccc(-c2cc(=O)c3c(O)c(OC)c(O)cc3o2)cc1OC [Eupatilin],1.61,1.04,1.76,1.51,1.35,0.872
CCCc1ncc(C[n+]2ccccc2C)c(N)n1 [Amprolium HCl],1.47,0.883,1.08,1.27,0.679,1.39
COc1ccc2c3c1O[C@H]1C[C@@H](O)C=C[C@@]31CCN(C)C2 [Galanthamine],0.802,1.14,0.605,0.959,0.423,0.852
CNCc1ccc(-c2[nH]c3cc(F)cc4c3c2CCNC4=O)cc1,1.61,1.12,0.651,1.66,1.33,1.23
O=C1[C@H]2CCCC[C@H]2C(=O)N1CCCCN1CCN(c2nsc3ccccc23)CC1 [Perospirone hydrochloride],2.05,1.44,1.08,1.59,1.05,1.36
CCC(=O)NS(=O)(=O)c1ccc(-c2c(-c3ccccc3)noc2C)cc1 [Parecoxib],0.575,0.57,0.471,1.11,0.593,0.719
O=C1Nc2ccc(Cl)cc2[C@@](C#CC2CC2)(C(F)(F)F)O1 [Efavirenz],1.21,1.3,2.23,1.28,0.747,1.1
COc1cc(C(=O)NS(=O)(=O)c2ccccc2C)ccc1Cc1cn(C)c2ccc(NC(=O)OC3CCCC3)cc12 [Zafirlukast],0.974,1.5,1.22,1.21,0.548,1.34
CC(C(=O)O)c1cccc(Oc2ccccc2)c1 (configuration not stated) [Fenoprofen calcium hydrate],1.27,0.707,0.898,0.869,0.486,1.2
CCCCc1ncc(/C=C(\Cc2cccs2)C(=O)O)n1Cc1ccc(C(=O)O)cc1 [Eprosartan Mesylate],0.683,0.706,1.64,0.647,1.3,1.44
C=C1/C(=C\C=C2/CCC[C@]3(C)[C@@H]([C@H](C)/C=C/[C@@H](O)C4CC4)CC[C@@H]23)C[C@@H](O)C[C@@H]1O [Calcipotriene],0.625,1.01,0.941,2.13,0.91,1.51
Cc1ccc2c(Cl)cc(Cl)c(O)c2n1 [Chlorquinaldol],2.59,2.3,1.54,2.53,2.09,2.94
N=C(N)NC(=N)N1CCOCC1 [Moroxydine HCl],1.5,0.937,1.25,0.666,0.422,1.22
Cc1c(-c2ccc(-c3ccccc3F)cc2)nc2ccc(F)cc2c1C(=O)O [Brequinar],1.61,1.46,0.974,0.698,1.44,1.45
O=C1NC(=O)/C(=C/c2ccc(-c3ccc(F)cc3O)o2)S1,1.18,0.855,1.25,1.02,0.814,0.97
CC[C@H](C)C(=O)O[C@H]1CCC=C2C=C[C@H](C)[C@H](CC[C@@H]3C[C@@H](O)CC(=O)O3)[C@H]21 [Mevastatin],2.6,1.88,0.707,3.12,1.43,1.64
COc1cc([C@@H]2c3cc4c(cc3[C@@H](O[C@@H]3O[C@@H]5CO[C@@H](c6cccs6)O[C@H]5[C@H](O)[C@H]3O)[C@H]3COC(=O)[C@H]23)OCO4)cc(OC)c1O [Teniposide],2.74,3.77,4.38,3.23,3.39,3.66
Nc1ccn([C@@H]2O[C@H](CO)[C@@H](O)C2(F)F)c(=O)n1 [Gemcitabine],2.58,2.74,3.26,2.91,2.74,2.98
O=c1cc(CO)occ1O [Kojic acid],1.24,0.713,0.837,0.833,0.625,1.14
CC[C@H]1OC(=O)[C@H](C)[C@@H](O[C@H]2C[C@@](C)(OC)[C@@H](O)[C@H](C)O2)[C@H](C)[C@@H](O[C@@H]2O[C@H](C)C[C@H](N(C)C)[C@H]2O)[C@](C)(O)C[C@@H](C)C(=O)[C@H](C)[C@H]2OC(=O)O[C@@]21C [Erythromycin Cyclocarbonate],1.11,1.33,0.736,0.984,1.01,0.912
CC(C)NC[C@H](O)COc1ccc(CCOCC2CC2)cc1 [Levobetaxolol HCl],1.03,0.954,0.622,0.99,0.412,0.877
